# Bioassay records from PubChem BioAssay.
# EBI2 antag – antagonists of human EBI2 receptor | inhibition, % at 5 µM | EBI2 beta-arrestin recruitment, luminescence, 7a,25-OHC stimulated | AID 651636 | actives 0.81% (n = 360,000); in the data active = inhibition above about 38%;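 also: enzyme fragment complementation signal reports receptor beta-arrestin coupling in cells; 0% = agonist plus DMSO wells and 100% = wells without agonist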
# SENP7 inh – blocks the human protease SENP7; inhibition, % at 5 µM; recombinant SENP7, Z-RLRGG-aminoluciferin luminescence, 40 min; actives 1.5% (n = 330,000); Q9BQF6;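 active = inhibition above about 50% at the single test dose, limit read from the data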;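 also: plate controls were DMSO with enzyme for no effect and no enzyme buffer wells for full effect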
# AHR activator – activators of human aryl hydrocarbon receptor; P35869; AHR-responsive luciferase reporter cells, luminescence; activation, % at 5 µM; actives 2.5% (n = 320,000); in the data active = activation above about 47%;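 also: 0% = vehicle wells and 100% = reference agonist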
# SENP8 block-1 – blocks human SENP8 cleavage of Nedd8 substrate; inhibition, % at 20 µM; AID 602440; actives 0.64% (n = 360,000); recombinant SENP8, Nedd8 substrate fluorescence; in the data active = inhibition mostly above about 40%, no sharp cut-off; inactive = mostly below about 27%
# SENP8 block-2 – inhibitors of human SENP8 protease | purified SENP8, Z-RLRGG-aminoluciferin cleavage, luminescence | inhibition, % at 10 µM | AID 2540 | actives 1.2% (n = 330,000); in the data active = inhibition above about 50%
# SENP6 inh – inhibitors of human SENP6 protease. Recombinant SENP6 catalytic domain, aminoluciferin luminescence. actives 1.8% (n = 330,000). inhibition, % at 10 µM. Q9GZR1;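 active = inhibition above about 50% at the single tested dose, limit read from the data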;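 also: plate controls were DMSO wells with enzyme for no effect and DMSO wells lacking enzyme for full effect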
# AHR act cf – human AHR activation, confirmation; shares compounds with AHR activator; activation, % at 9 µM; actives 87% (n = 2,300); human cells, AHR-responsive luciferase reporter, luminescence; AID 2845; in the data active = activation above about 49%;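 also: HepG2 hepatoma cells carrying a DRE-driven firefly luciferase reporter; 0% = vehicle wells and 100% = reference agonist wells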
# PXR act counter – counter-screen for AHR activators: human PXR activators | shares compounds with AHR activator | cell-based PXR reporter, luciferase luminescence | activation, % at 11.6 µM | actives 88% (n = 2,300); in the data active = activation above about 11%;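 also: human hepatoma DPX-2 cells expressing full-length human PXR; 0% = DMSO and 100% = reference agonist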
# Target sequence (O75469 whole entry, looked up): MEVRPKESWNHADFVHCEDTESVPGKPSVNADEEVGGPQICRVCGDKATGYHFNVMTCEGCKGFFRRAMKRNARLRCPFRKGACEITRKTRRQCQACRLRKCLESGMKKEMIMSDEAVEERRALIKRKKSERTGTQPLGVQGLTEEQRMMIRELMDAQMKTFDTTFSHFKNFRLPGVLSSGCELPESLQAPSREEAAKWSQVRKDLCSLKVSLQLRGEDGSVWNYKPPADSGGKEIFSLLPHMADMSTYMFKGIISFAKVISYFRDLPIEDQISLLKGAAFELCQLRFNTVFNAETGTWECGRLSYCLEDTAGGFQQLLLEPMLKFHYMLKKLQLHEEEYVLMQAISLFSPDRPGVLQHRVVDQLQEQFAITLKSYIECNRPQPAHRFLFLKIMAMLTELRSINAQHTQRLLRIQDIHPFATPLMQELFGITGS
# * hit, by the source's call; i = inactive; nt = not tested or not shown. Shown are actives, neighbours in structure and some others; about 5% of the full set was active somewhere.
SMILES,EBI2 antag,SENP7 inh,AHR activator,SENP8 block-1,SENP8 block-2,SENP6 inh,AHR act cf,PXR act counter
COc1cccc(-c2nn(C)c3sc(C(=O)NCc4ccco4)cc23)c1,16,-1,95*,i,-4,-6,130*,44*
CC(C)=NNc1nc(-c2ccccc2)cs1,-1,2,102*,5,8,25,107*,15*
CCN=C(Nc1ccc(Cl)cc1)c1cccnc1,-5,5,104*,10,2,-9,81*,35*
CC(=O)Oc1ccc(C(=O)Nc2cccc(C(=O)Nc3ccccc3C(=O)O)c2)cc1,4,1,nt,10,1,-3,nt,nt
Fc1ccc(N2CCN(c3nc(-c4ccco4)cc(C(F)(F)F)n3)CC2)cc1,19,0,115*,-7,1,10,105*,14*
O=C(CCn1c(=O)sc2ccccc21)Nc1nc2ccccc2s1,-2,2,106*,11,-4,-11,44,98*
COc1cc(C(=O)N(C)CCOc2ccc(C)cc2)ccc1OC1CCN(C(C)=O)CC1,10,-7,-3,11,5,-6,nt,nt
CCOc1ccccc1Nc1nc(N)nc(CSc2nccc(C)n2)n1,-7,5,81*,14,4,7,70*,60*
COc1cccc(-c2nc(C(N)=O)c3[nH]c(=O)n(-c4ccccc4)c3n2)c1OC,-3,-2,88*,-57,5,-1,61*,10*
Clc1ccc2[nH]c3c(NCCN4CCOCC4)ncnc3c2c1,2,-1,80*,-201,2,-6,93*,51*
CN(C)CCCNC(=O)C[C@H]1C[C@H](C(=O)N2CCOCC2)[C@@]2(CCC3CCCC3)c3[nH]c4cc(CCC(=O)N(C)C)ccc4c3CCN2C1=O,-4,-6,nt,13,nt,nt,nt,nt
O=c1c2ccccc2nc(-c2ccoc2)n1CCc1ccccc1,9,0,125*,8,4,-6,102*,41*
CS(=O)(=O)N1CCN(c2ccccc2NC(=O)CSc2ccc(Cl)cc2)CC1,3,0,0,16,0,11,nt,nt
COc1ccc(C#Cc2c(-c3ccccc3)n(C)c3ccccc23)cc1,9,11,36,i,1,4,nt,nt
Cc1cccc(-n2c(=O)[nH]c3c(C(N)=O)nc(-c4ccccc4Cl)nc32)c1,-4,-5,94*,-409,1,-3,72*,12*
Clc1ccc(-c2nc(/C=N/N3CCOCC3)c3ccccn23)cc1,12,6,90*,-118,-3,-10,78*,25*
COc1cc(OC)cc(N2CCN(S(=O)(=O)c3ccc(-n4cnnn4)cc3)CC2)c1,14,10,-1,7,1,-3,nt,nt
CN1CCN(C2=Nc3c(Cl)cc(Cl)c4cccc2c34)CC1,-6,7,82*,31,2,-3,91*,27*
O=c1oc2ccccc2n1CCc1ccccc1,14,6,94*,16,1,-8,100*,34*
O=C1C2C(C(=O)N1/N=C/c1cc([N+](=O)[O-])c(O)cc1O)C1C=CC2C12CC2 (stereo unspecified),-5,-2,3,15,1,3,nt,nt
CCCCCC(=O)Nc1nc(C)c(-c2csc(Nc3ccccc3OC)n2)s1,4,4,85*,-248,10,-6,96*,50*
C=CCn1c(NC(=O)c2ccccc2)nc2ccccc21,-7,-17,87*,-42,-14,0,126*,33*
CN(C)c1ccc2c(=O)c3ccccc3oc2n1,-3,nt,nt,-404,nt,nt,nt,nt
Cc1ccc[n+](CC(=O)c2ccc(Br)cc2)c1C,10,-12,83*,1,-11,2,47*,nt
O=C(C=Cc1ccc2c(c1)OCO2)C=Cc1ccc2c(c1)OCO2,8,nt,nt,-80,nt,nt,nt,nt
SMILES,EBI2 antag,SENP7 inh,AHR activator,SENP8 block-1,SENP8 block-2,SENP6 inh,AHR act cf,PXR act counter
C=CCNc1nc(N2CCCC2)nc2ccccc12,-10,7,84*,i,11,2,35,12*
Cc1sc2nc(CSc3ccc([N+](=O)[O-])c(C(F)(F)F)c3)[nH]c(=O)c2c1C,8,-1,83*,-117,2,-2,76*,32*
COc1ccc(Cl)cc1NC(=O)c1[nH]nc(OC)c1[N+](=O)[O-],9,-5,20,30,-13,-12,nt,nt
CCOC(CCNC(=O)c1cn(C)c(=O)c2c1c1ccccc1n2C)OCC,2,4,7,-298,0,-2,nt,nt
COC(=O)[C@@]1(Cc2ccc(F)cc2)[C@H]2c3cc(C(=O)N4CCCC4)n(CC4CC4)c3C[C@H]2CN1C(=O)c1ccccc1,8,nt,nt,-16,nt,nt,nt,nt
Cn1cc(SCC(=O)NC2CCCCC2)c2ccccc21,10,-1,88*,12,1,-11,6,108*
c1ccc2c(c1)[nH]c1c(N3CCN(C4CCCCC4)CC3)ncnc12,-1,-3,80*,-219,-7,-18,68*,14*
CCOC(=O)COc1ccc(Br)cc1C1NC(=O)NC(C)=C1C(=O)NCc1ccccc1 (stereo unspecified),-3,4,8,-4,1,-14,nt,nt
Cc1cc(SCC(=O)c2ccc(O)c(O)c2)nc2ccccc12,-1,-3,-3,15,-13,-8,nt,nt
COc1ccc(C(=O)c2oc3ccccc3c2N)cc1,-4,6,82*,-68,-6,-2,133*,12*
CCOc1ccc(S(=O)(=O)N2CCCCC2)cc1NC(=O)CC1OC(=O)c2ccccc21 (stereo unspecified),2,-6,-1,6,1,-12,nt,nt
C[C@@H]1NC(=O)N(CCCn2ccnc2)C1=O,-6,-9,4,9,-2,-38,nt,nt
O=C(CSc1nnc(-c2c[nH]c3ccccc23)n1C1CC1)NC1CCS(=O)(=O)C1 (stereo unspecified),-6,nt,nt,15,nt,nt,nt,nt
Cc1cccc(/C=N/NC(=O)c2cc(-c3cccnc3)nc3ccccc23)c1,-2,0,14,2,1,5,nt,nt
Cc1ccc(NC(=O)c2ccc3ccccc3n2)nc1,4,39,86*,4,20,9,106*,18*
COc1ccc(/C=C/C(=O)O/N=C(\N)c2ccccn2)cc1OC,-7,13,7,-112,-9,5,nt,nt
CCCn1c(=N)n(CC(=O)c2ccc(Cl)cc2)c2ccccc21,26,-5,86*,23,5,1,80*,31*
CCOc1ccccc1NC(=O)c1cnc2n(c1=O)CCS2,4,7,88*,-50,5,4,65*,55*
Fc1cc(Br)ccc1Nc1nc2ccccc2n2nnnc12,-2,-1,131*,-104,8,13,125*,28*
O=c1[nH]c2cc3c(cc2cc1CN(Cc1cccnc1)C(=S)NCc1ccco1)OCCO3,9,10,28,-407,-1,-28,nt,nt
